Measurements published in PubChem BioAssay AID651657 (Broad Institute, 2012).
Entries with a potency or affinity are not part of this list. The source made the active and inactive calls.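 Rule for the calls: active = signal falls, with fitted half-maximal concentration at most twice the top valid dose tested; inconclusive = flat curve with partial signal loss, or poor curve fit; inactive = the rest, including signal rising instead.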

What follows are compounds tested against DNA repair and recombination protein RAD54-like (Homo sapiens) (UniProt Q92698) (assay: RAD54 Holliday junction migration blockers – biochemical, fluorescence, cherry-picked samples, dose series, confirmation (AID 651657)). Conditions: RAD54 branch migration, FAM/BHQ fluorescence, 60 min; series mostly up to 50 µM.
DNA repair and recombination protein RAD54-like (Homo sapiens), sequence (Q92698 whole entry, looked up): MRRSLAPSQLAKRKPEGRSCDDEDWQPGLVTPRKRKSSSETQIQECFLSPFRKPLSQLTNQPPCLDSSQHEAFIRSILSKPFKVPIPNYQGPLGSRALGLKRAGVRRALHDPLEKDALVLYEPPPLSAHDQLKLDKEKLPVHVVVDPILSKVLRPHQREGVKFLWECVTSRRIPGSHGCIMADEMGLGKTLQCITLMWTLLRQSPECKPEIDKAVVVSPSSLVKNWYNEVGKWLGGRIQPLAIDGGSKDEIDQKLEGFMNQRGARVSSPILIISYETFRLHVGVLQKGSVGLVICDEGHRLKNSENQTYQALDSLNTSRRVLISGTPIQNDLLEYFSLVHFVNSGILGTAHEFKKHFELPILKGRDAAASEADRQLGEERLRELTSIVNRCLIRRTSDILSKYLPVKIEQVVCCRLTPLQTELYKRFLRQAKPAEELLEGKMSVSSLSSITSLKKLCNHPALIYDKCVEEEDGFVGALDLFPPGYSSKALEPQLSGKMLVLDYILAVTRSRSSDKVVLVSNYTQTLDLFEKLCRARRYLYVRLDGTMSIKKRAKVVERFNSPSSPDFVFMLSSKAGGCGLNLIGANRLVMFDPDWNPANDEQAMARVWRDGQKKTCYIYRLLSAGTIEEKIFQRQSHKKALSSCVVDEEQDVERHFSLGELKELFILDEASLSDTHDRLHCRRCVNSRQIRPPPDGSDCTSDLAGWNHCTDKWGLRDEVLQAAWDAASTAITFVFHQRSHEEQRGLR

outcome, inactive:
COc1ccc(N2C(=O)CSC23CCCCC3)cc1
Cn1nc(-c2ccccc2)cc1NS(=O)(=O)c1ccc(C#N)cc1
Cc1c(Cl)ccc(S(=O)(=O)NCCCn2ccnc2)c1Cl
O=C1C(c2ccc(F)cc2)N(C2CCCCC2)C(=O)CN1C1CCCC1 (stereo not drawn)
CCN1CCN(c2cc(C)c3cc(NC(=S)N4CC(C)CC(C)C4)ccc3n2)CC1 (stereo not drawn)
COC(=O)Nc1nnc(COc2ccccc2)s1
Cc1ccnc(Nc2nc(-c3sc(C)nc3C)cs2)c1
NC(=O)C1CCN(c2nc(-c3cccnc3)cs2)CC1
C=CCN1C(=O)C(C)(C)Nc2ccccc21
C(=C/c1nccc2c1[nH]c1ccccc12)/c1ccc2c(c1)OCO2
COc1cc(NC(=O)c2cccnc2Sc2ccc(C)c(C)c2)cc(OC)c1OC
CCC(=O)N(Cc1cc2cc(OC)ccc2[nH]c1=O)c1cc(C)ccc1C
Cc1ccnc(SCC(=O)Nc2sc3c(c2C#N)CCC(C(C)(C)C)C3)n1 (stereo not drawn)
Cc1cccc(Cn2c(Sc3nc(C)cs3)nc3c2c(=O)[nH]c(=O)n3C)c1
O=S(=O)(c1ccc(-c2nnc(SCc3ccccc3)o2)cc1)N1CCCC1
O=C(Nc1nnc(COc2ccc(F)cc2)s1)c1ccco1
CCOC(=O)c1[nH]c2cc3c(cc2c1CCCN1C(=O)c2ccccc2C1=O)OCCO3
CN(C)CCCN(C(=O)CCOc1ccccc1)c1nc2ccc(F)cc2s1
CC1CCCCC1NC(=O)C1Cc2ccccc2CN1S(C)(=O)=O (stereo not drawn)
Cc1ccc(S(=O)(=O)NCCCNS(=O)(=O)c2ccccc2[N+](=O)[O-])cc1
COCCCNCCC(CCC(C)C)c1ccc2c(c1)OCO2 (stereo not drawn)
COC(=O)C1=C(C)Nc2nc3ccccc3n2C1c1ccccc1F (stereo not drawn)
NCCN1CCN(CCN)CC1
